From PubChem BioAssay (NCATS) come the findings set out here.

Assay [1] addresses Ubiquitin carboxyl-terminal hydrolase 1 (Homo sapiens) (UniProt O94782). Kind of assay: Inhibitors of USP1/UAF1: Pilot qHTS (AID 504865).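 Further: rhodamine fluorescence freed from ubiquitin-rhodamine substrate followed over time; top concentration of the series differs between compounds; nearly all actives have a fitted effect of over 35% in size.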 Summed up:
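Deubiquitinase activity followed as kinetic rhodamine fluorescence release from 150 nM Ub-Rho. 1 nM USP1/UAF1 with compound, after 15 min room-temperature preincubation, in HEPES pH 7.8 buffer containing TCEP, EDTA, BSA and Tween-20.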
(In qHTS, concentration-response curves come from the screen itself.)

Assay [2] in a line: S16 Schwann cell PMP22 intronic element firefly luciferase assay (AID 624032). Further: nearly all actives have a fitted effect of over 30% in size. Further: potency means the concentration at half of the fitted maximal effect. The procedure, abridged: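 Rat S16 Schwann cells stably carrying a PMP22 intronic element-driven Fluc reporter were seeded overnight, then exposed to compounds for 24 h at 37 °C. Luminescence was normalized to PTC124 (positive control) and DMSO (0% activity).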
The test system of a further assay is DIV14. Kind of assay: qHTS profiling for inhibitors of Plasmodium falciparum proliferation (AID 504749). Further: nearly all actives have a fitted effect of over 60% in size. Further: potency means the concentration at half of the fitted maximal effect. The settings on record: P. falciparum in erythrocytes, SYBR Green DNA, 72 h; series mostly up to 28.7 µM. The procedure, abridged:
(§1)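 Quantitative HTS: compounds pinned into medium, infected erythrocytes added (0.3% parasitemia, 2.5% hematocrit), 72 h culture at 37 C under 5% CO2. Saponin/Triton lysis with SYBR Green I, overnight RT, then fluorescence read.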

The next assay has as its system ICS. Described as above. The settings on record: P. falciparum in erythrocytes, SYBR Green DNA, 72 h; series mostly up to 28.7 µM. The procedure, abridged: as §1
The test system of another assay is W2. Described as above. The settings on record: P. falciparum in erythrocytes, SYBR Green DNA, 72 h; series mostly up to 28.7 µM. Summed up: as §1
In the next assay the test system is DFO2036. The assay is described as above. The settings on record: P. falciparum in erythrocytes, SYBR Green DNA, 72 h; series mostly up to 28.7 µM. Summed up:
as §1

Assay [3] has as its target Cytochrome P450 3A4 (Homo sapiens) (UniProt P08684). Kind of assay: qHTS Assay for Inhibitors and Substrates of Cytochrome P450 3A4 (AID 884). Further: nearly all actives have a fitted effect of over 50% in size. The procedure, abridged: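 Luminescent readout of luciferin produced by CYP3A4 (20 nM) dealkylation of Luciferin-PPXE, 25 uM (its KM). NADPH-driven reaction ran 60 min at RT after 10 min compound preincubation; data scaled to 57 uM ketoconazole as 100% inhibition.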

Assay [4] in a line: Confirmation and Secondary Assay for Modulators of Hemoglobin Beta Chain Splicing at IVS2 654 locus (AID 910). Summed up:
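HeLa cells stably carrying EGFP interrupted by mutant beta-globin IVS2-654 intron (CMV-driven) were treated with compound for 2 days at 37C; corrected splicing was scored as total peak GFP intensity per well (488 nm excitation, 500-520 nm emission).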

A short description of assay [5]: Confirmation and Secondary Assay for Modulators of Hemoglobin Beta Chain Splicing at IVS2 705 locus (AID 930).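 Further: HeLa cells stably expressing the EGFP-705 splicing reporter; GFP fluorescence per well restored by corrected splicing of the IVS2-705 intron in EGFP.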 Summed up: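 Read-out: total peak GFP fluorescence per well (488 nm excitation, 500-520 nm emission) by laser-scanning cytometry. Cells: HeLa EGFP-705 splicing reporter, 2 days compound exposure in Optimem/2% FCS.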

Structures are written as SMILES. Inconclusive results are not listed. The source made the active and inactive calls. The call rests on the fitted dose curve; in most records, active means well fitted curve in the direction sought with a large enough effect; inconclusive means small, poorly fitted or top-dose-only effect, or another doubt; inactive means no such curve, though single readings can be large; an effect the other way counts as inactive or inconclusive.

Sequence of Cytochrome P450 3A4 (Homo sapiens) (P08684 whole entry, looked up): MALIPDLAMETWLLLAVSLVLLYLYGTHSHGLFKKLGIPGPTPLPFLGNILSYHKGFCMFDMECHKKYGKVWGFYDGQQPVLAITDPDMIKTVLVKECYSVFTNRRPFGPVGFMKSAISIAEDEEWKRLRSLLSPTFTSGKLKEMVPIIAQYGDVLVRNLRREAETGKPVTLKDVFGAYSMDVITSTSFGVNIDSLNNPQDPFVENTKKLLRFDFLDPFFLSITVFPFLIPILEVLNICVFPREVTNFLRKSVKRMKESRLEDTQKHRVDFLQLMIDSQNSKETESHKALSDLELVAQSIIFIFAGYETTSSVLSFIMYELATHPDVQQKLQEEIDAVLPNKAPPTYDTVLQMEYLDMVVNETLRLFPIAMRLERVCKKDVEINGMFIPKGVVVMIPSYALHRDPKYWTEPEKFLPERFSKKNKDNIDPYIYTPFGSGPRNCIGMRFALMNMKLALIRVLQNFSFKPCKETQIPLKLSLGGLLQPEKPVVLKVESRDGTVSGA
Sequence of Ubiquitin carboxyl-terminal hydrolase 1 (Homo sapiens) (O94782 whole entry, looked up): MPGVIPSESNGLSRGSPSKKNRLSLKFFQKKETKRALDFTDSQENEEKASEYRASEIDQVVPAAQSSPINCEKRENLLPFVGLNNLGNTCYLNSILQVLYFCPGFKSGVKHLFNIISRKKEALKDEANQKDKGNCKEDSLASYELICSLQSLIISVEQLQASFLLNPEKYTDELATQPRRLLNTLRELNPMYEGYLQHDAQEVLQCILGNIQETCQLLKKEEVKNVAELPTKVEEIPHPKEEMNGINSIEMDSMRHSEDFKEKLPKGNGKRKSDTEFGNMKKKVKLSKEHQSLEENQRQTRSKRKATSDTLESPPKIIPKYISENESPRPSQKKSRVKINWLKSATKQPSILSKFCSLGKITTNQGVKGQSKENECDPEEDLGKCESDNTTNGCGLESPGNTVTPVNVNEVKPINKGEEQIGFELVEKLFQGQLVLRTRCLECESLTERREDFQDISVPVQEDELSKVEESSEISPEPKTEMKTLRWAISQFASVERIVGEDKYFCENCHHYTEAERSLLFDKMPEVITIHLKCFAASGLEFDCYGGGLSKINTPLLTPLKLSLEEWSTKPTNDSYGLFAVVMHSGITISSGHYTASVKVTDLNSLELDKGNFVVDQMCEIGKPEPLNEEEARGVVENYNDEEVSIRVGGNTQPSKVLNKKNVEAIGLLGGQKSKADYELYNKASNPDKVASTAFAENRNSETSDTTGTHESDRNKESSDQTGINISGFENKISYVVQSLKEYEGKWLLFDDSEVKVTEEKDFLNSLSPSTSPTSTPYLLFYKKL

`CCCCC/C(C=O)=C/c1ccccc1`: the Potency entry (in assay [1]; in [2]; in the assay on DIV14; with ICS; with W2) was “inactive” each time.
Regarding `C[n+]1c2cc(N)ccc2cc2ccc(N)cc21`, the Potency with DFO2036 is 355 nM (active); with DIV14, 213 nM (active); in the assay with W2, 757 nM (active).
In the case of `CCC(C(=O)O)C1OC(C(C)C(O)C(C)C(=O)C(CC)C2OC3(C=CC(O)C4(CCC(C)(C5CCC(O)(CC)C(C)O5)O4)O3)C(C)CC2C)C(C)CC1C` (configuration not stated), the Potency entry in assay [1] was “inactive”. For the same compound, the Potency in assay [2] was 102 nM (active); in the assay with DFO2036, 126 nM (active); in the assay on DIV14, 95.3 nM (active); with ICS it was 89.1 nM (active).
`C[C@H]1OC(OC2C(O)[C@@H](O)C(OC3C(O)[C@@H](O)C(O)O[C@@H]3CO)O[C@@H]2CO)[C@H](O)C(O)C1N[C@H]1C=C(CO)[C@@H](O)[C@H](O)C1O` (some centres not stated): the Potency result (in [1]; in [2]; with DIV14; in the assay on ICS; in the assay with W2) was “inactive” in each case.
As for `OCC1O[C@H](Oc2ccc(O)cc2)C(O)C(O)C1O` (some centres not stated), the Potency result (in [3]; in assay [4]; in assay [5]; in assay [1]; in assay [2]; with DFO2036) was “inactive” throughout. Moreover, the Potency entry with DIV14, in the assay on ICS and with W2 was “inactive” in each case.
On to `C[C@H]1[C@@H](OC(=O)CCC(=O)O)OC2OC3(C)CC[C@H]4[C@H](C)CC[C@@H]1[C@@]24OO3` (some centres not stated), for which the Potency entry in assay [1] was “inactive”. For the same compound, the Potency in assay [2] is 2560 nM (active); in the assay with DFO2036, 3.5 nM (active); in the assay with DIV14 it was 3.4 nM (active); in the assay with ICS it was 3.2 nM (active); with W2, 1.9 nM (active).
Turning to `O=C1[C@@H]2C[C@@H]3C[C@H]1C[C@@](O)(C3)C2`, the Potency entry (in assay [1]; with DIV14; in the assay with ICS; with W2) was “inactive” each time.
For the compound `CNC(=O)C(N)CSC(C)C1=C(C)c2cc3[n-]c(cc4nc(cc5[n-]c(cc1n2)c(C)c5CCC(=O)O)C(CCC(=O)O)=C4C)c(C)c3C(C)SCC(N)C(=O)NC.[Fe+2]` (configuration not stated), the Potency result (in assay [1]; in assay [2]; in the assay with DIV14; in the assay on ICS; in the assay with W2) was “inactive” in each case.
With `Cc1ccc(S(=O)(=O)NC(=O)NC(C)Cc2ccccc2)cc1` (configuration not stated), the Potency entry (in assay [1]; in assay [2]; with DIV14; in the assay on ICS; with W2) was “inactive” in each case.
Take `COC(c1ccccc1)(c1ccccc1)C(Oc1nc(C)cc(C)n1)C(=O)O` (configuration not stated): the Potency entry (in [1]; in assay [2]; in the assay with DIV14; in the assay on ICS; in the assay on W2) was “inactive” throughout.
Consider `C[S+](C)CC[C@H](N)C(=O)O`, for which the Potency result (in [1]; in assay [2]; in the assay with DIV14; in the assay with ICS; in the assay on W2) was “inactive” each time.
For the compound `C=NC(C(=O)NC1C(=O)N2C1SC(C)(C)C2C(=O)O)c1ccccc1` (configuration not stated), the Potency entry (in assay [4]; in assay [5]; in [2]; in the assay on DIV14; with ICS; in the assay on W2) was “inactive” each time.
With `CCCCCCCCCCCCCCCC(=O)OC[C@H](O)[C@H]1OC[C@@H](O)[C@@H]1O`, the Potency result (in assay [1]; with DFO2036; with ICS; in the assay with W2) was “inactive” each time.
Regarding `C=CC1CN2CCC1CC2[C@@H](O)c1ccnc2ccc(OC)cc12` (some centres not stated), the Potency in assay [2] was 32200 nM (active); with DFO2036, 708 nM (active); in the assay on DIV14, 213 nM (active); in the assay with ICS, 89.1 nM (active); in the assay with W2, 190 nM (active).
As for `NC(=O)C1CC2(NC(=O)NC2=O)c2cc(F)ccc2O1` (configuration not stated), the Potency result (in [1]; in assay [2]; in the assay with DFO2036; with ICS; with W2) was “inactive” in each case.
`CCCCC(=O)OCC(=O)[C@]1(O)Cc2c(O)c3c(c(O)c2[C@H](OC2CC(NC(=O)C(F)(F)F)C(O)C(C)O2)C1)C(=O)c1c(OC)cccc1C3=O` (some centres not stated): the Potency is 721 nM (active) in [2]; 2510 nM (active) with DFO2036; 1690 nM (active) in the assay on DIV14; 794 nM (active) in the assay with ICS; 1510 nM (active) in the assay on W2.
Consider `CC[C@@]1(O)C[C@H](O[C@H]2C[C@@H](N(C)C)[C@@H](O[C@H]3C[C@@H](O)[C@@H](O[C@H]4CCC(=O)[C@@H](C)O4)[C@@H](C)O3)[C@@H](C)O2)c2c(cc3c(c2O)C(=O)c2c(O)cccc2C3=O)[C@H]1C(=O)OC`, for which the Potency with DFO2036 is 178 nM (active); with DIV14 it was 379 nM (active); in the assay with ICS it was 44.7 nM (active); in the assay with W2, 151 nM (active).
Take `CC1OC(OCC2OC(Oc3c(-c4ccc(OCCO)c(OCCO)c4)oc4cc(OCCO)cc(O)c4c3=O)C(O)C(O)C2O)[C@@H](O)C(O)C1O` (some centres not stated): the Potency entry (in assay [3]; in assay [4]; in assay [5]; in assay [1]; in assay [2]; in the assay with DFO2036) was “inactive” each time. The Potency entry in the assay on DIV14, in the assay with ICS and in the assay on W2 was “inactive” each time.
Take `CN1[C@@H]2CC[C@@H]1CC(OC(=O)[C@H](CO)c1ccccc1)C2` (some centres not stated): the Potency entry (in assay [2]; in the assay with DFO2036; with DIV14; in the assay with ICS; with W2) was “inactive” throughout.
Regarding `CC(=O)NC[C@@H]1CN(c2ccc(N3CCOCC3)c(F)c2)C(=O)O1`, the Potency entry (in assay [1]; in [2]; in the assay on DIV14; in the assay with ICS; with W2) was “inactive” in each case.
Take `CC(CCC(=O)O)C1CCC2C3C(=O)C[C@@H]4CC(=O)CC[C@@]4(C)C3CC(=O)[C@]12C` (some centres not stated): the Potency entry (in assay [3]; in [4]; in assay [5]; in assay [1]; in assay [2]; with DFO2036) was “inactive” throughout. Besides, the Potency result in the assay with ICS was “inactive”.
On to `OC[C@@H]1O[C@](CO)(O[C@H]2O[C@H](CO)[C@@H](O)[C@H](O)[C@H]2O)[C@H](O)[C@H]1O`, for which the Potency result (in [1]; in the assay with DFO2036; in the assay with DIV14; in the assay with ICS; in the assay with W2) was “inactive” each time.
With `CN(C)CC/C=C1\c2ccccc2COc2ccc(CC(=O)O)cc21`, the Potency result (in assay [1]; in [2]; in the assay on DFO2036; with DIV14; in the assay with ICS) was “inactive” in each case.
